# Screening results: PubChem BioAssay, National Center for Advancing Translational Sciences (NCATS)
# Compounds with a hit are over-represented: about 11% of the library has one in this group of screens.
# PNC inhibitor: perinucleolar compartment assembly inhibition; 3.1% of 140,000 active; activity change (PNC), negative = inhibition, % at 10 µM; PC3M PTB-GFP, PNC prevalence imaging, 16 h; active compounds read low;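 active = readout at or below -70, meaning at least 70% loss of cells showing the perinucleolar compartment, a nuclear body marking cancer cells; inconclusive = readout between -30 and a set limit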;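 note: plate controls were DMSO wells for no effect and camptothecin positive control wells for full effect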
#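 PC3M cells stably expressing PTB-GFP, 750–1000 cells/well, treated 16 h at 37 °C with compound (23 nl of library stock), in duplicate. After paraformaldehyde fixation and Hoechst stain, imaged at 20x; PNC prevalence scored by image analysis.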
# ALDH1A1 inh: inhibitors of human aldehyde dehydrogenase 1A1; AID 1030; Potency, µM (top dose mostly 75.3 µM), inactives show at the top dose activity, negative = inhibition, actives largely listed as inhibitors; 7.3% of 220,000 active; Purified ALDH1A1, NADH fluorescence, propionaldehyde substrate; P00352;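 note: potency is the fitted concentration of half-maximal effect; plate controls were no enzyme wells and a reference inhibitor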
# HPGD block: HPGD (human) dehydrogenase inhibition. P15428. purified HPGD, NADH fluorescence kinetic, PGE2 substrate. Potency, µM, inactives show at the highest dose activity change, negative = inhibition, actives largely listed as inhibitors. 4.3% of 150,000 active. AID 894; note: potency is the fitted concentration of half-maximal effect
# Target sequence (P15428 whole entry, looked up): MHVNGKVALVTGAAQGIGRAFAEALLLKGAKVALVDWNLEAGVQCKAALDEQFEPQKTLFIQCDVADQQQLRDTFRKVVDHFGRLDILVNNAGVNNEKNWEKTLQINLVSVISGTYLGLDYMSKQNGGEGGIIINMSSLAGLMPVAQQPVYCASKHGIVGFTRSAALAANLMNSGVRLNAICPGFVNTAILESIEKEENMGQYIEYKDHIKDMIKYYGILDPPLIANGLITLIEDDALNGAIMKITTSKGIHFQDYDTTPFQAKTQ
#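 20 nM HPGD preincubated 15 min at room temperature with compound in 50 mM Tris-HCl pH 8, 0.01% Tween 20. Started with 1 mM NAD+ and 30 uM prostaglandin E2; NADH fluorescence (360/450 nm) read 5 times over 30-s intervals, last minus first.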
# * marks the source's active call; other numbers are inactive results; u = inconclusive; x = not tested or not shown; [ ] = dose if it differs, or a comment. Unless noted, calls come from the whole dose curve; as a rule, active = well fitted inhibition curve with a large enough effect (not every such curve was filed as active); inconclusive = small, poorly fitted or top-dose-only effect, or another doubt; inactive = no such curve, though single readings can be large or run the other way. Unless noted, % is set by controls: 0 for no effect and ±100 for the full control effect.
SMILES,PNC inhibitor,ALDH1A1 inh,HPGD block
C/C(=N/NC(=O)CNC(=O)COc1ccccc1)c1ccco1,18,0%,-9%
COc1ccc2nc(SCC(=O)Nc3ccc(S(=O)(=O)Nc4onc(C)c4C)cc3)[nH]c2c1,-16,u,18µM*
CC(C)c1[nH]nc2c1C(C1C=CCCC1)C(C#N)=C(N)O2 (stereo unspecified),x,14µM*,x
CNC(=S)N1N=C(c2ccc(C)cc2)CC1c1ccc(N(C)C)cc1 (stereo unspecified),x,25µM*,x
O=C(CCCn1c(=O)c2ccccc2n(CC(=O)N2CCN(c3ccccc3)CC2)c1=O)NCc1ccco1,x,1%,x
O=C(N/N=C/c1cn(-c2ccccc2)nc1-c1cccs1)c1ccc(Cl)cc1,-2,u,u
Cc1cccc(NC(=S)NC2CC3CCCC(C2)N3Cc2ccccc2)c1C (stereo unspecified),x,-10%,x
O=C(CSc1nnc(-c2ccco2)o1)N1c2ccccc2CCc2ccccc21,23,-8%,-8%
O=C1C(=O)N(O)C2CCCCC2N1O (stereo unspecified),-10,-10%,-2%
O=C(NC(Cc1c[nH]c2ccccc12)C(=O)Nc1ccc(OC(F)(F)F)cc1)c1cccs1 (stereo unspecified),-113*,-3%,-4%
Cc1cnc(C)c(N2CCC(C(=O)NCc3cccs3)CC2)n1,-127*,21%,-12%
CC(C)(C)c1c(Cl)c(O)c(-c2ccccc2)c(=O)n1-c1ccccc1,x,-13%,x
O=C(/C=C/c1ccccc1)CC(O)(c1ccccc1)C(F)(F)F (stereo unspecified),-1,u,-11%
COCCSc1ccccc1C(=O)Nc1ccc(Cl)cc1,x,-7%,x
O=C(N/C(=C\c1ccco1)C(=O)N1CCCC1)c1cccs1,u,3%,-6%
CC1CCCCN1C(=O)Cn1cc(C=O)c2ccccc21 (stereo unspecified),-16,4%,-4%
CCOc1ccc(C(=O)Nc2c(C(N)=O)oc3ccccc23)cc1,-119*,-2%,u
Cc1cc(C)nc(-n2nc(C)cc2Nc2ccccc2)n1,-23,u,-6%
Cc1cc(NCCO)c2cc(O)ccc2n1,8,u,u
O=C1CC(c2ccccc2)CC(O)=C1C=NCc1ccc(Cl)cc1 (stereo unspecified),108,14%,-13%
CO[C@H]1COC(=O)C/C=C\[C@@H](C)[C@H](OC)COC(=O)[C@H]2CCCN2C(=O)C/C=C\[C@@H]1C,x,1%[13.5 µM],x
CN(C)CCN1C(=O)C(O)=C(C(=O)c2cc3ccccc3o2)C1c1ccc(N(C)C)cc1 (stereo unspecified),-119*,28µM*,-12%
O=C(Cn1ccc(C(F)(F)F)n1)N=Nc1c(O)[nH]c2ccc(Br)cc12,x,3%,x
CCC(=O)/C=C1\Sc2ccc(OC)cc2N1CC,-7,u,28µM*
O=C(NCCCN1CCOCC1)C(C(=O)c1ccccc1)n1ccccc1=O (stereo unspecified),26,-15%,-10%
SMILES,PNC inhibitor,ALDH1A1 inh,HPGD block
O=c1c(-c2ccccc2)c(O)c2cccc3c2n1CCC3,-12,-2%,-17%
Cc1cc(C(C)(C)C)nc2[nH]n(-c3ccccc3)c(=O)c12,1,-2%,16µM*
N#CC1=C(SCC(=O)Nc2ccc(C(=O)O)cc2)NC(=O)CC1c1ccco1 (stereo unspecified),x,13µM*,x
NC(N)=NCCC[C@H](NC(=O)CC1(CC(=O)N2CCN(C3c4ccccc4NC(=O)c4ccccc43)CC2)CCCC1)C(=O)NCCn1c(=O)n(-c2ccccc2)n(-c2ccccc2)c1=O (stereo partly specified),x,5%,-5%
COc1ccc(NC(=O)N2CC[C@@]3(CCCN(C(=O)c4cccc(F)c4)C3)C2)cc1,x,18µM*,-10%
Cc1c(OCc2ccccc2)c(=O)ccn1Cc1ccc(Cl)cc1,18,-7%,-7%
CCCn1c(O)c(C=Nc2ccccc2)sc1=S,x,14µM*,x
O=C(CSc1nc2ccccc2c(=O)n1-c1ccc(SC(F)F)cc1)Nc1ccc(N2CCOCC2)cc1,x,10µM*,x
Cc1nonc1-c1csc(N)n1,x,4%,x
COc1ccc(C(O)(CCc2ccccc2)CCN2CCCCC2)cc1 (stereo unspecified),x,2.2µM*,x
CCOC(=O)C1=C(O)C(=O)N(CCCn2ccnc2)C1c1ccc(OC)cc1 (stereo unspecified),x,0%,x
Cc1onc(-c2ccccc2Cl)c1C(=O)NC(=S)NCc1cccnc1,x,-1%,x
CCN1C(=O)c2ccccc2S(=O)(=O)c2ccc(C(=O)NCc3cccnc3)cc21,-18,3%,-9%
COc1ccc(N2CCN(C(=O)[C@H](Cc3c[nH]c4ccccc34)NC(C)=O)CC2)cc1,x,-2%,x
O=C(CNS(=O)(=O)c1ccccc1)OCC(=O)c1ccc([N+](=O)[O-])cc1,u,1.1µM*,-4%
COc1ccc(CNC(=O)c2n[nH]c3ccccc23)cc1OC,x,4%,x
O=C(NN=C1CCCCCC1)c1cc(-c2ccccc2)nc2ccccc12,-10,0%,-3%
CC(C)S(=O)(=O)C1=NSC2=NC(=O)/C(=C\c3ccc(-c4cccc(C(=O)O)c4)o3)C(=N)N21,x,-2%,x
CN(C)S(=O)(=O)Nc1cc(Cl)cc(Cl)c1,x,16%,x
O=C(O/N=C1\CCS(=O)(=O)c2sccc21)c1ccc(F)cc1,x,-3%,x
Cc1nc2ncnn2c(C)c1CCC(=O)N1CC(C)CC(C)C1 (stereo unspecified),33,-12%,2%
COc1cccc(-c2cc(C(=O)N3CCN(Cc4ccccc4)CC3)no2)c1,-18,9%,x
O=C(O)c1cc(S(=O)(=O)Nc2ccc3c(c2)OCCO3)c(Cl)cc1Cl,u,8%,-3%
Nc1nc2c(s1)CCc1c-2cnn1-c1ccccc1,10,u,u
Cc1cc(NC(=O)c2cnn3c(C(F)F)cc(C4CC4)nc23)no1,-23,5µM*,-15%
SMILES,PNC inhibitor,ALDH1A1 inh,HPGD block
COc1ccc(NC(=O)N2CC3(CCNCC3)C2)cc1,x,4%,-5%
O=c1sc(N2CCN(c3ccccc3F)CC2)nc2ccsc12,-6,u,u
N#Cc1cccc(-c2nc3cnc(Nc4ccccc4)nc3n(C[C@H]3CCCO3)c2=O)c1,x,-11%,-10%
CC(C)C(=O)NC(=S)Nc1ccc(S(=O)(=O)N2CCN(C)CC2)cc1,-6,-1%,-15%
O=C(OCc1nnc(-c2ccccc2)o1)c1ccc2c(c1)OCCO2,-6,6%,7.9µM*
C=COCCNC(=O)C1CC(=O)N(c2ccc(C)cc2)C1 (stereo unspecified),-14,-10%,0%
COCCNC(=O)[C@@]1(Cc2ccccc2)C=C[C@@H](C)N1C(C)=O,u,-9%,-1%
COc1ccc(CN(C(=O)/C=C/c2ccco2)C2CCS(=O)(=O)C2)cc1 (stereo unspecified),x,14µM*,x
COc1cccc(-n2nnnc2SCC(=O)N2CCCc3ccccc32)c1,u,5.6µM*,-13%
CCOC(=O)c1nn(-c2ccccc2F)c2nc(-c3ccco3)c(C#N)c(=O)n12,29,u,u
O=C(NC(Cc1ccccc1)C(=O)O)/C(=C\c1ccc(F)cc1)NC(=O)c1ccccc1 (stereo unspecified),65,15%,3%
CSc1nn(-c2ccc(C(=O)OCC(=O)NC(=O)NC(C)C)cc2)c(=S)s1,u,-2%,-10%
CCN(CC)S(=O)(=O)c1ccc(N2CCOCC2)c(NC(=O)COc2ccccc2)c1,x,0.22µM*,x
O=C(OCc1csc(-c2ccccc2)n1)c1ccc(O)cc1,x,-3%,x
Cc1ccc2nc(NC(=O)c3cccs3)sc2c1,-11,u,-28%
O=C(Nc1ccccc1)c1ccccc1NS(=O)(=O)c1ccc(Cl)s1,119,0%,-5%
CC(Sc1ncc(C#N)c(N)n1)C(=O)Nc1ccccc1 (stereo unspecified),-112*,-3%,-2%
